PubChem BioAssay (Tox21)
The source made the active and inactive calls. The call rests on the fitted dose curve.

These molecules were tested against Acetylcholinesterase (Homo sapiens) (UniProt P22303) (assay: Acetylcholinesterase (AChE) small molecule antagonists: enzyme-based qHTS assay with human liver microsomes (AID 1347399; further: nearly all actives have a fitted effect of over 60% in size)). Conditions: Potency: qHTS inhibition; outcome: qHTS inhibition; series mostly up to 115 µM; activity change, negative = inhibition: at the top concentration.
Sequence of Acetylcholinesterase (Homo sapiens) (P22303 whole entry, looked up): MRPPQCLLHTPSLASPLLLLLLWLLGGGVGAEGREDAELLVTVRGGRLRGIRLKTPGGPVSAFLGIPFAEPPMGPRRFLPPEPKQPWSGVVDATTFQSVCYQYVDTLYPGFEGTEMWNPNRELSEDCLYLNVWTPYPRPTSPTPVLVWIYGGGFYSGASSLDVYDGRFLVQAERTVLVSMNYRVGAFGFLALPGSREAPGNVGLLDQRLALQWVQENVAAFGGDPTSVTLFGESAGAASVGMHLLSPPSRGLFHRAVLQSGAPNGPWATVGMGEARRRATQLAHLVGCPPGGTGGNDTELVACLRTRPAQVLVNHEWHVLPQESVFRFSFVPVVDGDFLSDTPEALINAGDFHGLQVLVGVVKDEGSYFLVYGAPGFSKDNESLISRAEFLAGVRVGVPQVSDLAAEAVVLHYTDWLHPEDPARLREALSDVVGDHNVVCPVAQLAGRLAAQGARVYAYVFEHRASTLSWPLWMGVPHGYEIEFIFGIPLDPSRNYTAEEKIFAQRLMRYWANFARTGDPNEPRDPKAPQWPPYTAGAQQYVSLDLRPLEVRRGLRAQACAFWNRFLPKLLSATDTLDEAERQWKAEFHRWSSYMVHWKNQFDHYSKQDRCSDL
Source text: National Center for Advancing Translational Sciences [NCATS]
Division of Preclinical Innovation [DPI]
U.S. Environmental Protection Agency [EPA]
National Institutes of Environmental Health Sciences [NIEHS]
National Toxicology Program [NTP]
U.S. Food and Drug Administration [FDA]
Acetylcholinesterase (AChE) is the primary cholinesterase in the body that hydrolyzes a key neurotransmitter, acetylcholine. Inhibition of AChE activity can lead to neurotoxicity. The known inhibitors include organophosphorous pesticides (OP), chemical warfare agents, drugs, and various phytochemicals. Some compounds like OP compounds may need metabolic activation to be active AChE inhibitors. The cytochrome P450 (CYP) superfamily in the human microsomes is responsible for the metabolism of various endogenous and exogenous compounds.
An enzyme-based assay with the recombinant human AChE, human liver microsomes and Amplite Colormetric acetylcholinesterase assay kit (AAT Bioquest, Sunnyvale, CA) was used to evaluate compounds in the Tox21 10K library that need metabolic activation for AChE inhibition. The assay uses 5, 5-dithiobis-(2-nitrobenzoic acid) (DTNB) to quantify the thiocholine produced from the hydrolysis of acetylthiocholine by AChE.
Tox21 Assay Protocol Summary:
For the enzyme-based AChE assay with microsomes addition, a mixture of human AChE (50 mU/mL) and human liver microsomes (0.25 mg/mL, final concentration) in 3 uL/well was dispensed into black, clear-bottom 1536-well plates using a Multidrop Combi dispenser (Thermo Scientific, MA). Then, 23 nL of compound or DMSO (vehicle control) was transferred into the assay plates by a Pintool Station (Wako Automation, CA). Following compound addition, 1 uL of NADPH (0.25 mg/mL, final concentration) was transferred to the assay plate by a Flying Reagent Dispenser (Beckman Coulter, CA). The plates were incubated for 30 min at 37 C and 5% CO2, followed by the addition of 4 uL of colorimetric detection cocktail solution (DTNB, acetylthiocholine) into each well using a Flying Reagent Dispenser (Beckman Coulter, CA) and then 10 min incubation at room temperature.
On the % scale 0 is the no-effect control and ±100 the full control effect.

Row | SMILES | activity change, negative = inhibition
1 | O=C(O)c1cccc(N(Cc2cccnc2)c2ccc(OC(F)F)c(OC(F)F)c2)c1 | -0.0584% (inactive)
2 | C[C@H](CCC(=O)NCC(=O)O)[C@H]1CC[C@H]2[C@@H]3[C@H](O)C[C@@H]4C[C@H](O)CC[C@]4(C)[C@H]3C[C@H](O)[C@]12C | 0.68% (inactive)
3 | CCCCCCCCOC(=O)c1cc(O)c(O)c(O)c1 | -3.36% (inactive)
4 | CCOC(=O)CC | 0% (inactive)
5 | CC/C=C/CCCCCCCCCCOC(C)=O | -2.03% (inactive)
6 | Clc1cc(Cl)cc(Cl)c1 | -0.665% (inactive)
7 | O=S(=O)(c1ccccc1)c1ccc(Cl)cc1 | 0.0764% (inactive)
8 | CC(C(O)c1ccc(O)cc1)N1CCC(Cc2ccccc2)CC1 (stereo not given) | -1% [at 53 µM] (inactive)
9 | Cc1ccc(C)c(N)c1 | -0.849% (inactive)
10 | OCc1cc(C(O)CNCCCCCCOCCCCc2ccccc2)ccc1O (stereo not given) | 1.02% [at 53 µM] (inactive)
11 | CNCCO | -1.53% (inactive)
12 | C/C(=N\[Si](C)(C)C)O[Si](C)(C)C | -1.14% (inactive)
13 | CC1CNCC(C)O1 (stereo not given) | 1.93% (inactive)
14 | C/C=C/C(=O)CC | -3.23% [at 23.6 µM] (inactive)
15 | Cc1c(N)cccc1Cl | 3.39% (inactive)
16 | Cc1onc(-c2c(Cl)cccc2Cl)c1C(=O)N[C@@H]1C(=O)N2[C@@H]1SC(C)(C)[C@@H]2C(=O)O | -0.591% [at 53 µM] (inactive)
17 | O=C1C(=O)c2ccccc2C(O)=C1C1CCC(c2ccc(Cl)cc2)CC1 (stereo not given) | -0.972% [at 53 µM] (inactive)
18 | Nc1ccc(C(=O)OCCCOC(=O)c2ccc(N)cc2)cc1 | -3.36% (inactive)
19 | CCC(C)c1ccccc1 (stereo not given) | 0.567% (inactive)
20 | CN(C)CCOCCN(C)CCO | -0.622% (inactive)

Row | SMILES | activity change, negative = inhibition
21 | CCCCCCCCCOC(=O)c1ccccc1C(=O)OCCCCCCCCC | -1.9% (inactive)
22 | O=[N+]([O-])c1ccc2[nH]ncc2c1 | 0.526% (inactive)
23 | c1ccc2c(c1)ccc1c3ccccc3ccc21 | -0.324% [at 53 µM] (inactive)
24 | CC[N+](C)(CC)CCOC(=O)C1c2ccccc2Oc2ccccc21 | -0.926% [at 53 µM] (inactive)
25 | CC(=O)NO | -0.885% [at 53 µM] (inactive)
26 | Cc1ccc(C2OC[C@@H]3OC(c4ccc(C)cc4)O[C@H]([C@H](O)CO)[C@@H]3O2)cc1 (stereo not given in full) | 0.165% (inactive)
27 | Cc1c(C(=O)NN2CCCCC2)nn(-c2ccc(Cl)cc2Cl)c1-c1ccc(Cl)cc1 | -0.443% [at 53 µM] (inactive)
28 | C=C(C)C(=O)NCCCN(C)C | 0.153% (inactive)
29 | OC/C=C/CO | 0.238% (inactive)
30 | CCCCOc1cc(C(=O)OCCN(CC)CC)ccc1N | 0.0625% [at 53 µM] (inactive)
31 | CC(C)(O)CCCC1=CCC(C=O)CC1 (stereo not given) | 1.43% (inactive)
32 | OCCCC1CCCCC1 | -0.268% (inactive)
33 | CC/C=C\CCCCCCCCCCOC(C)=O | -0.148% (inactive)
34 | COC(=O)C1=C(C)NC(C)=C(C(=O)OC(C)C)C1c1cccc2nonc12 (stereo not given) | 2.02% [at 53 µM] (inactive)
35 | OCCCc1cccnc1 | 0.472% (inactive)
36 | O=C(O)/C=C/c1ccc(O)c(O)c1 | 1.59% (inactive)
37 | CCOCN(C(=O)CS(=O)(=O)O)c1c(C)cccc1CC | 1.23% (inactive)
38 | CCCCCO | -5.86% (inactive)
39 | CC(C)=CCC/C(C)=C/C#N | 0.764% (inactive)
40 | NS(=O)(=O)c1cc(C2(O)NC(=O)c3ccccc32)ccc1Cl (stereo not given) | -1.72% [at 53 µM] (inactive)
